Compound activity as filed in PubChem.
Compounds with a hit are over-represented: about 3.6% of the library has one in this group of screens.
BoNT A protease – BoNT A light chain protease inhibition. multiplex microsphere protease substrate cleavage, flow cytometry. inhibition, % at 10 µM. 360,000 compounds, 0.17% hits; note: plate controls were buffer without enzyme for full effect and enzyme alone for no effect
Bead autofluor – compound fluorescence in toxin protease inhibitor counterscreen | compound autofluorescence counterscreen, microsphere flow cytometry; hits give high values | fluorescence intensity (concentration not given with the values) | 360,000 compounds, 3.1% hits | AID 624483; in the data active = fluorescence intensity above about 16000; inconclusive = no clear call, values can overlap the other calls
3CLpro inhibitor – SARS-CoV 3CLpro protease inhibition. P0C6X7. recombinant SARS-CoV 3CLpro, quenched FRET peptide cleavage. inhibition, % at 6 µM. 290,000 compounds, 0.14% hits; in the data active = inhibition above about 12%
Anthrax LF inh2 – anthrax lethal factor protease inhibition; P15917; inhibition, % at 10 µM; multiplex microsphere protease cleavage assay, LF; 360,000 compounds, 0.12% hits; note: plate controls were buffer without enzyme for full effect and enzyme alone for no effect
BJeLR viability – kills HRASV12-expressing BJeLR cells | BJeLR (HRASV12) viability, CellTiter-Glo ATP luminescence, 48 h | inhibition, % (concentration not given with the values) | 300,000 compounds, 0.17% hits | AID 1554; in the data active = inhibition above about 50%; inconclusive = no clear call, values can overlap the other calls
BoNT F protease – blocks Botulinum neurotoxin F light chain protease | inhibition, % at 10 µM | Multiplex microsphere protease cleavage assay, flow cytometry | AID 588497 | 360,000 compounds, 0.22% hits; in the data active = inhibition above about 35%, passing the limit was not always enough; inconclusive = no clear call, values can overlap the other calls; note: plate controls were buffer without enzyme for full effect and enzyme alone for no effect
* = called active by the depositor; ? = inconclusive; nt = no result given. Cut-off read from the data, not from the text of the source, unless noted: active = inhibition above about 30%; inconclusive = no clear call, values can overlap the other calls; inactive = below that.

SMILES	BoNT A protease	Bead autofluor	3CLpro inhibitor	Anthrax LF inh2	BJeLR viability	BoNT F protease
Cc1ccc(-n2c(Cc3cccn3C)nnc2SCC(=O)NCc2ccc3c(c2)OCO3)cc1	3	21493*	7	-7	9	3
CCOC(=O)c1nn(-c2ccc(F)cc2)c2nc(CC(C)C)c(C#N)c(=O)n12	8	18268*	2	-20	-3	12
COCC(=O)N(Cc1cc2ccc(C)cc2[nH]c1=O)c1ccc(OC)cc1	?	23081*	0	-2	6	1
CC(C)OC(=O)c1cccnc1SCC(=O)N(C)c1ccccc1	-1	8409	-1	3	1	4
Cc1cccc(N(C(=O)c2nsc(Cl)c2Cl)C(C(=O)NC2CCCC2)c2ccc(O)cc2)c1 (configuration not stated)	0	2172	5	0	-3	1
CC(C)(C)SCCNS(=O)(=O)c1ccc2ccccc2c1	-2	23401*	1	-4	-4	-5
OC(COCc1ccccc1)CN1CCN(c2ccccc2F)CC1 (configuration not stated)	1	22811*	2	-2	2	-1
COc1cc(-c2cc(NC=O)c3ncc(-c4ccc(C(C)=O)cc4)n3c2)ccc1O	0	3095	nt	-3	nt	-13
[O-][n+]1nc2ccccc2c2ccccc21	0	3826	nt	-10	nt	5
CC(C)n1cnc2cc(NCc3ccccn3)ccc21	-2	20604*	1	-4	2	-7
CC1CCN(C(=O)CCCl)c2ccccc21 (configuration not stated)	0	3813	nt	-3	nt	-1
COc1ccc(Cn2cc(CN3CC(N4CCN(CCN(C)C)CC4)CS3(=O)=O)nn2)cc1 (configuration not stated)	1	5983	nt	1	nt	2
COCCNc1nc2c(c(=O)n(Cc3ccc(OC)cc3)c(=O)n2C)n1C	-1	22936*	0	-3	2	-2
O=C(c1ccccc1F)c1cn(Cc2ccccc2)c2ccccc12	0	22262*	1	-2	-5	0
COCCn1c(SCC(=O)Nc2sc(C)c(C)c2C#N)nnc1-c1ccc(OC)cc1	-1	22774*	4	-2	-10	1
CCOc1cc(NC(=S)NCC2CCCO2)c(OCC)cc1NC(=O)c1ccc(C)cc1 (configuration not stated)	0	2404	3	0	-3	-4
CCn1c(NC(=O)c2ccc(COc3ccc(C)cc3[N+](=O)[O-])o2)nc2ccccc21	2	22323*	2	-1	-3	1
c1ccc(C2(Cn3ccc4ccccc43)OCCO2)cc1	35*	24276*	-7	-3	-3	-15
O=S(=O)(NC1CC2CCC1C2)c1ccc(Br)cc1 (configuration not stated)	0	3799	-1	-9	-11	4
CC1(C(=O)NC2CCCC2)CCC(=O)N1Cc1cccs1 (configuration not stated)	?	22707*	-1	-4	-1	-4
CCOC(=O)N1CCN(c2cc3[nH]c(=S)[nH]c3cc2F)CC1	8	21312*	-4	0	-3	8
Cc1cnc(C2OCCO2)c2cccc([N+](=O)[O-])c12	0	2895	nt	1	nt	-5
CCOC(=O)C1CCN(C(=O)CSCCSCC(=O)N2CCC(C(=O)OCC)CC2)CC1	-1	3376	3	1	-7	-1
COc1ccc(OC(=O)CCCN2C(=O)c3ccccc3C2=O)cc1	-3	24000*	-2	-4	-11	-3
COc1cc(C(=O)N(Cc2cccc(Cl)c2)C2CCS(=O)(=O)C2)cc(OC)c1OC (configuration not stated)	1	8102	2	2	0	7
SMILES	BoNT A protease	Bead autofluor	3CLpro inhibitor	Anthrax LF inh2	BJeLR viability	BoNT F protease
COc1cc2cc(C(c3nnnn3C3CCCC3)N3CCCCCC3)c(=O)[nH]c2cc1OC (configuration not stated)	-1	20987*	-1	0	-19	-4
CC1CN(S(=O)(=O)c2ccc(Cl)c(C(F)(F)F)c2)CC(C)O1 (configuration not stated)	?	16300*	5	2	-7	-3
CCN(CC)CCN(Cc1cc2ccc(C)c(C)c2[nH]c1=O)C(=S)NCc1ccco1	-1	10347	1	-8	8	-4
Cc1cnc(C(=O)OCC(=O)c2ccc(C)s2)cn1	1	3753	nt	0	nt	2
COc1ccccc1N(CC(=O)NC(C)(C)C)C(=O)Cn1nnc(-c2ccc(C)o2)n1	0	9620	1	-7	4	8
Cc1cc(C(=O)C(C)OC(=O)c2cnccn2)c(C)n1-c1ccccc1 (configuration not stated)	0	5442	nt	0	11	-13
O=C1ON=C(c2ccccc2)/C1=C/c1ccc(-c2ccccc2[N+](=O)[O-])o1	1	9904	15*	-1	nt	9
CCOc1ccc(N2CC(C(=O)Nc3ccc(S(=O)(=O)N4CCOCC4)cc3)CC2=O)cc1 (configuration not stated)	?	23130*	2	1	-12	-1
O=C(c1ccc(Cn2c(=S)[nH]c3ccc(Br)cc3c2=O)cc1)N1CCN(C2CCCCC2)CC1	0	4164	-2	-6	10	0
CC(=O)c1c(O)cc(C)n(Nc2nc(C)cc(C)n2)c1=O	?	21656*	1	-2	6	-3
CC(=O)c1ccc(N2CCN(C(=O)C3CCCN(S(=O)(=O)c4c(C)[nH]c(=O)[nH]c4=O)C3)CC2)cc1 (configuration not stated)	3	4271	-1	0	-2	8
CCOC(=O)COc1ccc(Oc2nc(C)cc(OC)n2)nn1	4	21448*	2	0	-3	4
COc1ccc(CCN2CC(C(=O)N(C)Cc3ccccn3)CCC2=O)cc1 (configuration not stated)	0	3415	nt	-1	nt	-4
Cc1cc(C)n(-c2nc3ccccc3c(=O)n2OCc2ccc(Cl)cc2)n1	?	22331*	-4	-2	-5	-3
CC1(c2nnnn2-c2ccc3c(c2)OCCO3)CCC(=O)N1CCc1ccccc1F (configuration not stated)	0	4209	nt	-4	nt	-6
CCCCn1c(SCC(=O)NC(=O)Cc2ccccc2)nc2ccccc2c1=O	-1	2885	nt	-6	nt	3
Cc1ccc(C)c2[nH]c(=O)c(CN(Cc3nnnn3C3CCCCC3)CC3CCCO3)cc12 (configuration not stated)	1	10836	6	1	2	7
COc1ccc2[nH]c(=O)c(CN(C)C(=O)c3ccncc3)cc2c1	-2	20262*	-1	0	4	-3
Cc1ccc(NC(=O)/C=C/c2ccc([N+](=O)[O-])s2)cc1	0	2161	0	-2	59*	2
COc1ccc(C(C)=O)cc1COC(=O)Cc1cc(OC)c(OC)c(OC)c1	1	5214	-4	-2	1	2
O=C1c2ccccc2C(=O)N1CCCCN(C(=O)c1cc([N+](=O)[O-])cc([N+](=O)[O-])c1)c1ccc(Cl)cc1	0	6268	-2	-6	-10	-10
Cc1ccc(C(=O)c2cc3ccccc3o2)cc1[N+](=O)[O-]	1	2619	-2	-1	-4	0
Cc1cc(C)cc(Oc2nn[nH]n2)c1	-1	24301*	-5	1	-9	-4
O=C(Nc1cccc(F)c1)C1CCN(C(=O)c2ccc(Br)cc2)CC1	-1	23473*	1	1	-4	-1
Cc1cccc(C)c1NC(=O)C1CCCN1S(=O)(=O)c1ccc2c(c1)n(C)c(=O)c(=O)n2C (configuration not stated)	0	5987	0	-3	-8	-7
